# Screening results deposited in PubChem BioAssay by several laboratories.
# SKKanGAS inh – S. pyogenes SKKanGAS growth inhibitors in kanamycin, primary screen, streptokinase expression inhibitor project, SKKanGAS strain, BacTiter-Glo luminescence; 6 h; inhibition, % at 7.5 µM; 1.3% of 300,000 active; AID 1662, 2009;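 active = mean replicate score, as percent of positive control median, at least 50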;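 also: strain carries kanamycin resistance gene driven by streptokinase promoter and grows in 40 µg/ml kanamycin; loss of luminescence reflects streptokinase promoter inhibition or plain growth inhibition; 0% = median of DMSO wells and 100% = positive control at its reference dose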
# aSyn UTR inh – MLPCN primary screen, SNCA 5' untranslated region. inhibition, % (tested at 7.5 µM). alpha-synuclein 5'UTR reporter, inhibitor activity. AID 1813, 2009. 0.82% of 300,000 active; in the data active = inhibition above about 60%;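 also: H4 neuroglioblastoma cells stably carrying SNCA 5'UTR luciferase fusion; 0% = DMSO wells and 100% = positive control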
# IEC-6 cytotox – cytotoxicity in IEC-6 intestinal epithelial cells, primary screen, cytotoxicity control for KLF5 inhibitor project, cell-based, luminescence; IEC-6 cytotoxicity, luminescence viability; 0.78% of 290,000 active; AID 1825, 2009; inhibition, % at 5 µM; in the data active = inhibition above about 22%;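 also: 0% = plate median of test compound wells and 100% = cytotoxic reference compound wells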
# KLF5 inhibitor – KLF5 expression inhibitors, primary screen, DLD-1 cells, luminescence; DLD-1 KLF5 promoter-luciferase reporter; inhibition, % at 5 µM; 0.23% of 290,000 active; AID 1700, 2009;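 active = inhibition above a per-plate limit of that plate's mean compound inhibition plus 3 SD, cut at about 60% in these data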;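 also: 0% = DMSO wells and 100% = LY294002 at 200 µM; higher means less KLF5 promoter-driven luciferase light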
# CSC inhib – cancer stem cell viability inhibitors, primary screen, luminescence. cancer stem cell-like cells viability. inhibition, % at 7.5 µM. 1.1% of 300,000 active; in the data active = inhibition above about 75%; tested in HMLE shEcad cells
# * hit, by the source's call; . = no result shown. Sampled rows, rich in hits. Any-hit rate of the full collection: about 3%.
SMILES,SKKanGAS inh,aSyn UTR inh,IEC-6 cytotox,KLF5 inhibitor,CSC inhib
CN1CCN(c2ccc(S(=O)(=O)N3CCCCC3)cc2NC(=O)/C=C/c2ccc(Cl)c([N+](=O)[O-])c2)CC1,-8.6,-47.4,.,.,98.4*
COc1ccc(-c2sc3cc4c(cc3c2C#CC2(N)CCCCC2)OCO4)cc1,.,.,.,.,129.6*
Brc1ccc(-c2noc(-c3ccccn3)n2)o1,-2.8,-1.7,1.4,-92.0,3.4
O=C(CNC(=O)c1sc2ccccc2c1Cl)Nc1ccccc1F,-5.2,4.0,.,.,-5.3
COc1ccc(CN(C)CC(=O)Nc2cccc(S(=O)(=O)N(C)c3ccccc3)c2)c(OC)c1,.,.,.,.,0.0
CN(/N=C/c1cc(Cl)ccc1O)C1=NS(=O)(=O)c2ccccc21,37.3,14.0,3.9,-4.0,11.4
O=C(Nc1nc(-c2ccccn2)cs1)c1ncc(Cl)c(Cl)c1Cl,98.5*,-54.0,-5.4,-8.2,-12.4
Cc1ccc2nc(-c3ccc(NC(=S)NC4CC(C)(C)NC(C)(C)C4)cc3)sc2c1,58.2*,120.9*,3.6,-128.1,4.0
CCOc1ccc(/C=C(\C)C(=O)c2c(C)cc(C)[nH]c2=O)cc1,6.5,3.9,1.8,-33.2,-9.3
CCn1cc(C(=O)OCC(=O)c2cc(C)n(-c3cccc(C(F)(F)F)c3)c2C)c(=O)c2ccc(C)nc21,58.7*,7.2,-3.2,2.1,12.9
COc1ccc([C@@H]2[C@@H]3C(=O)N(C(C)(C)C)C(=O)[C@@H]3[C@]3(Cc4ccc(Cl)cc4)C(=O)N(c4cccc(F)c4)C(=O)N23)cc1,.,.,.,.,0.0
NC1CCN(c2nc3c(cc2F)c(=O)c(C(=O)O)cn3-c2ccc(F)cc2F)C1 (centres undefined),103.3*,24.5,.,.,-9.1
Cc1cc(N/N=C/c2c(O)ccc3ccccc23)nc(-c2ccccc2O)n1,85.1*,72.0*,-4.6,-4.7,42.2
CCC(Cc1ccccc1)NC(=O)CCc1ccccc1 (centres undefined),3.4,-8.8,-4.1,-12.6,-5.7
Cc1ccc(CSc2nnc(SCC(=O)N/N=C/c3ccc(C(=O)O)cc3)s2)cc1,0.5,69.5*,1.5,-5.3,0.9
O=C(NCC1OCCc2ccccc21)c1ccc(NC(=O)c2ccc(Cl)cc2)cc1 (centres undefined),14.6,79.4*,-1.5,-4.5,-11.2
O=C1c2ccc(Cl)cc2S(=O)(=O)c2cccc(C(=O)N3CCC(Cc4ccccc4)CC3)c21,.,.,.,.,123.3*
COc1ccc(C(=O)N=c2sc3c(C)ccc(OC)c3n2C)cc1,7.9,-114.6,3.3,-27.1,.
Cc1ccc2c(Cl)c(C(=O)Nc3cc(C)on3)sc2c1,-10.7,-121.7,0.5,-110.3,.
CC1CC(=O)NN=C1c1ccc(NCCO)c([N+](=O)[O-])c1 (centres undefined),-0.7,76.1*,-1.9,-32.0,7.9
CCCCCCc1cc2cc(S(=O)(=O)c3ccc(Cl)cc3)c(=O)oc2cc1O,6.2,-8.9,-1.7,6.7,86.9*
CC(=O)NC(c1ccco1)c1cc(F)c2cccnc2c1O (centres undefined),.,.,.,.,21.6
N=C1/C(=C/c2ccc(-c3cccc(C(=O)O)c3)o2)C(=O)N=C2SC(CC(=O)N3CCOCC3)=NN12,4.4,-48.0,-10.9,-21.6,-4.2
Fc1ccc2nc(Nc3nc4cc5c(cc4s3)OCO5)sc2c1,60.0*,-232.3,-0.5,-3.3,12.2
Cc1cccc(C(=O)NC(=S)NNC(=O)COc2c(C)cccc2C)c1,107.2*,-22.5,-5.7,-32.3,17.7
SMILES,SKKanGAS inh,aSyn UTR inh,IEC-6 cytotox,KLF5 inhibitor,CSC inhib
Cc1cccc(C)c1NC(=O)CN(C)C(=O)c1ccccc1OCc1ccc(F)cc1,-17.4,-0.4,.,.,-7.2
CCC(=O)NCc1cc(-c2nn(C)c(=O)c3ccccc23)ccc1C,-13.1,12.8,0.3,1.7,-4.9
CCSc1ncc(/C=N/Nc2ccc(Cl)cc2)n1C,4.0,-180.5,-5.0,-106.0,92.9*
CCCOc1ccc(C(=O)NC(=S)N2CCN(c3cc4c(cc3F)c(=O)c(C(=O)O)cn4CC)CC2)cc1,91.2*,17.1,-1.5,4.2,.
CC1C(c2ccccc2)N(C)C(c2ccccc2)C(C)C1(O)C#Cc1ccccc1 (centres undefined),.,.,-3.4,-0.6,.
O=C(NC(CO)Cc1ccc([N+](=O)[O-])cc1)C(Cl)Cl (centres undefined),96.8*,-4.7,1.7,-18.7,.
Oc1ccc(Nc2nc(-c3ccc4ccccc4c3)cs2)cc1,52.7*,-210.0,4.3,-189.7,134.1*
Cn1c(SCC(=O)N/N=C/c2cc([N+](=O)[O-])ccc2O)nnc1-c1ccccc1,93.3*,16.5,-2.4,-15.9,-0.2
FC(F)(F)c1ccc(C2[C@H]3CN(Cc4cccnc4)[C@H](c4ccccc4)C34CC2(c2cccnc2)C4)cc1 (some centres undefined),52.6*,-10.9,.,.,101.7*
CCOc1ccc2nc(C)cc(Nc3cccc([N+](=O)[O-])c3)c2c1,1.8,17.3,5.7,-16.1,15.2
CCCCN(CCCC)c1cc(C)nc(-c2ccccc2O)n1,53.9*,12.7,-2.9,-33.6,17.8
Cc1cc(C)nc(SC2=CS(=O)(=O)c3ccccc32)n1,-0.3,-120.0,-1.9,-5.1,44.4
Cc1ccc(NC(=S)Nc2cc(-c3ccccc3)[nH]n2)cc1Cl,.,.,1.1,14.4,3.3
CC(=O)N1c2ccc(S(=O)(=O)NCC3CCC(C(=O)Nc4cc(C)ccn4)CC3)cc2CC1C (centres undefined),9.5,31.6,13.7,-20.0,-9.0
O=C(Nc1ccc(-c2nc3ccccc3o2)cc1)C1CCCO1 (centres undefined),1.9,-23.2,2.6,-118.6,.
Cc1ccnc(NC(=O)c2sc3ccccc3c2Cl)c1,-13.4,78.2*,0.6,-121.9,14.4
CCCc1n[nH]c2c1/C(=N/O)CC(c1ccccc1)C2 (centres undefined),2.3,69.4*,7.9,8.3,23.2
CCCOC(=O)c1ccc(Oc2c(-c3ccc(O)cc3O)n[nH]c2C)cc1,55.3*,-10.5,-0.9,-3.6,116.5*
Nn1cnnc1N/N=C/c1cccc(Cl)c1Cl,16.0,-2.7,-5.2,-39.4,-6.3
CC(=O)C(C)n1c(CN(C)Cc2ccccc2)nc2c1c(=O)n(C)c(=O)n2C (centres undefined),-4.8,6.6,-0.4,-21.8,-16.0
Cc1c(CN(C)C)c2c(n1C)C(=O)c1ccc(Br)cc1-2,45.8,-9.5,9.4,-6.7,2.9
CCCCc1ccc(-c2ccc(Br)cc2)nc1,-6.8,24.9,-0.2,-18.9,-3.9
C=CCOc1ccc(/C=C2/C(=N)N3N=C(CC(=O)N4CCCC4)SC3=NC2=O)cc1OC,15.3,11.8,4.1,-3.7,-5.5
COc1cc(/C=C2\CCC(C3CCCC3)C2=O)ccc1OC(C)C (centres undefined),-8.0,-51.8,-2.0,-21.7,30.8
C[C@@H]1C=CC(=O)O[C@@H]1c1ccc(Cl)cc1,7.5,-193.8,6.9,16.2,70.2
